Compounds without any hit were thinned out: in the full panel of roughly 83,000, 20% have a hit.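 Results are percent growth after 48 hours of single-concentration exposure. 100 means growth as in untreated cells, lower positive values show inhibition; negative values down to -100 show cell death.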 Activity calls are given as the source filed them. How the source made its calls: active means growth percent below 10; inactive means the rest.
What follows are compounds tested on MDA-MB-468 breast (assay: NCI-60 one-dose screen, 48 h (100 = growth as untreated, 0 = no growth, -100 = all killed)). Conditions: 10 µM unless noted.

With `O=C(Nc1cccc(C(F)(F)F)c1)Nc1ccc(OCc2nnc(-c3ccc(Cl)cc3)o2)c(F)c1` as the compound, how does the growth read?
The growth was 68.2% (inactive).

For `CCn1cc(CNc2ccc(C(=O)Nc3cc4cc(OC)c(OC)cc4c(C)n3)cc2)cn1`, which growth is on record?
The growth was 41.8% (inactive).

How did the growth turn out when `O=[N+]([O-])/C(=C/C=C/c1ccccc1)c1ccccc1` was run?
The growth was 2.79% (active).

`O=[N+]([O-])c1c(Cl)ncnc1Cl` was tested. Which growth did it give?
The growth was 101% (inactive).

How did the growth turn out when `Nc1c(Cl)cc(N=Nc2ccccc2)cc1Cl` was run?
Its growth is -61.3% (active).

Which growth does the source give for `CCCCCOC(=O)c1ccc(NC(=O)CNCC(C)C)cc1` here?
The growth was 102% (inactive).

`C[C@@H](O)[C@H]1C(=O)N2C(C(=O)O)=C(SCCN=CN)C[C@H]12` was tested. Which growth did it give?
The growth was -48.1% (active).

How did the growth turn out when `Cc1ccc(-c2nnc3sc(C4=Cc5ccccc5OC=C4)nn23)cc1` was run?
Its growth is 109% (inactive).

Which growth does the source give for `CCOC(=O)C1=C(C)NC(=O)NC1c1c(Cl)n(-c2ccccc2)c2ccccc12` (stereo not given) here?
Its growth is 58.3% (inactive).

`NC(=O)c1cccc(-n2ccc3cc(NC(=O)Nc4ccc(Cl)c(Cl)c4)ccc32)n1` was tested. Which growth did it give?
Its growth is 60.8% (inactive).

Which growth does the source give for `Cc1ccc(CNc2c3ccccc3nc3ccccc23)cc1` here?
The growth was 7.18% (active).

How did the growth turn out when `CC(C)(c1ccc(OCC(O)CNCc2ccco2)cc1)c1ccc(OCC(O)CNCc2ccco2)cc1` (stereo not given) was run?
The growth was 98.1% (inactive).

How did the growth turn out when `CCOC(=O)c1c(NC(=O)c2ccccc2)sc2c3c(ccc12)OCN(C)C3` was run?
The growth was -73.7% (active).

With `N#CC1=C(N)Oc2c(ccc3ccccc23)C1c1cc2ccccc2n2nnnc12` (stereo not given) as the compound, how does the growth read?
The growth was -8.83% (active).

With `O=C(NO)c1ccc(Cn2c(=O)n(CCc3ccc(O)cc3)c(=O)c3ccccc32)cc1` as the compound, how does the growth read?
Its growth is 29.8% (inactive).

With `COc1ccc2[nH]c(C(=O)N3CCN(C(=O)OCc4ccc5c(Cl)cc(Cl)c(O)c5n4)CC3)cc2c1` as the compound, how does the growth read?
The growth was -76.5% (active).

How did the growth turn out when `Cc1ccc(Nc2cc(Cl)c([N+](=O)[O-])cc2[N+](=O)[O-])cc1` was run?
Its growth is -65.8% (active).

`CNC(=O)c1cc(Oc2ccc(CC(=O)Nc3cc(C(C)(C)C)cn3C)cc2)ccn1` was tested. Which growth did it give?
The growth was 29.5% (inactive).

For `COc1cccc2c1Cc1ccccc1-2`, which growth is on record?
Its growth is 99% (inactive).

With `Clc1cccc(-c2nc(-c3cccs3)no2)c1` as the compound, how does the growth read?
The growth was 3.37% (active).

Which growth does the source give for `C=C(C)c1ccc(/C=N/NC(N)=S)cc1` here?
Its growth is 70.6% (inactive).

`COc1cc(NCc2ccccc2O)c2ncccc2c1` was tested. Which growth did it give?
The growth was 90.4% (inactive).

How did the growth turn out when `O=C(Cn1c2ccccc2c2ccncc21)N/N=C/c1cc(O)c(O)c(O)c1` was run?
Its growth is 111% (inactive).

With `O=C(/C=C1\C(=O)N(Cc2ccccc2)c2ccccc21)c1ccc(OCCN2CCCCC2)cc1` as the compound, how does the growth read?
Its growth is 19.6% (inactive).

`Cc1ccc(/C=C(\C#N)c2cc3ccccc3n2C)cc1` was tested. Which growth did it give?
The growth was 23.6% (inactive).

Reference: PubChem BioAssay (NCI)
